From PubChem BioAssay (NCI)
About 79,000 compounds went through this panel and 15% of them were active in at least one assay; those are over-represented in the sample as a whole. Active and inactive are the calls of the source. Cut-off read from the data, not from the text of the source: active = growth inhibition above about 70%; inactive = the rest.

Assays:
[1] = NCI Yeast Anticancer Drug Screen. Data for the mec2-1 strain (AID 157); conditions: S. cerevisiae mec2-1 strain, stronger effect = higher value
How it was run: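 mec2-1 yeast strain, carrying an alteration in DNA damage repair or cell cycle control, was exposed to compounds; growth inhibition was measured relative to vehicle-treated controls.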

[2] = NCI Yeast Anticancer Drug Screen. Data for the rad14 strain (AID 159);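 note: 0% = growth of vehicle-treated control cultures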; conditions: S. cerevisiae rad14 strain growth inhibition, stronger effect = higher value
How it was run: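 Inhibition of growth is reported for a repair-deficient yeast mutant following compound treatment, calculated relative to cultures that received vehicle.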

[3] = NCI Yeast Anticancer Drug Screen. Data for the sgs1 mgt1 strain (AID 161);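 note: 0% = growth of cultures given vehicle only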; conditions: S. cerevisiae sgs1 mgt1 strain, stronger effect = higher value
How it was run: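 Percent growth inhibition was derived by comparing compound-exposed mutant yeast with vehicle-exposed cultures. The strain carries alterations in DNA damage repair.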

[4] = NCI Yeast Anticancer Drug Screen. Data for the CLN2oe strain (AID 163);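 note: 0% = growth of vehicle-only control cultures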; conditions: S. cerevisiae CLN2oe strain, stronger effect = higher value
How it was run: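 Yeast cells carrying a defined cell-cycle control alteration were exposed to test compounds. Growth inhibition was scored against vehicle-treated control cultures.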

[5] = NCI Yeast Anticancer Drug Screen. Data for the cln2 rad14 strain (AID 165);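 note: 0% = growth equal to vehicle treated cultures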; conditions: S. cerevisiae cln2 rad14 strain, stronger effect = higher value
How it was run: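 Yeast carrying cln2 and rad14 alterations (cell cycle control and DNA damage repair) were exposed to compounds. Growth inhibition was measured against vehicle-treated controls.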

[6] = NCI Yeast Anticancer Drug Screen. Data for the bub3 strain (AID 167); conditions: S. cerevisiae bub3 mutant strain, stronger effect = higher value
How it was run: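 Mutant yeast screening strain plus compound; vehicle-treated cultures serve as the 0% inhibition reference.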

[7] = NCI Yeast Anticancer Drug Screen. Data for the wt2 strain (AID 169); conditions: S. cerevisiae wt2 strain growth inhibition, stronger effect = higher value
How it was run: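 Yeast cells were exposed to test compounds, and growth inhibition was measured relative to vehicle-treated controls.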

[8] = NCI Yeast Anticancer Drug Screen. Data for the mlh1 strain (AID 171);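 note: 0% = growth of vehicle-treated control cultures of the same strain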; conditions: S. cerevisiae mlh1 strain growth inhibition, stronger effect = higher value
How it was run: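 Yeast carrying a defined genetic alteration in DNA damage repair or cell cycle control were exposed to test compounds. Growth inhibition was measured relative to vehicle-treated controls.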

[9] = NCI Yeast Anticancer Drug Screen. Data for the sgs1 strain (AID 173);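 note: 0% = growth of vehicle-only control cultures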; conditions: S. cerevisiae sgs1 mutant, stronger effect = higher value
How it was run: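 Yeast mutant strains carrying defined defects in DNA damage repair or cell cycle control were exposed to test compounds. Growth inhibition was scored against vehicle-treated controls.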

[10] = NCI Yeast Anticancer Drug Screen. Data for the mlh1 rad18 strain (AID 175); conditions: S. cerevisiae mlh1 rad18 strain growth inhibition, stronger effect = higher value
How it was run: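 Growth inhibition of the yeast strain was measured after compound exposure and expressed relative to vehicle-treated controls. The strain carries defined defects in DNA damage repair.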

[11] = NCI Yeast Anticancer Drug Screen. Data for the rad18 strain (AID 177); conditions: S. cerevisiae rad18 mutant growth inhibition, stronger effect = higher value
How it was run: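 Yeast carrying a defined DNA damage repair alteration were exposed to compounds. Growth inhibition was expressed relative to vehicle-treated controls.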

[12] = NCI Yeast Anticancer Drug Screen. Data for the rad52 strain (AID 147);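 note: 0% = growth of vehicle-treated control cultures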; conditions: S. cerevisiae rad52 mutant growth inhibition, stronger effect = higher value
How it was run: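 Yeast strain carrying a DNA damage repair alteration was exposed to test compounds. Growth inhibition was measured relative to vehicle-treated controls.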

[13] = NCI Yeast Anticancer Drug Screen. Data for the wt1 strain (AID 149);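 note: 0% = growth of vehicle-treated wt1 cultures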; conditions: S. cerevisiae wt1 strain (SPY 50644) growth inhibition, stronger effect = higher value
How it was run: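 Each compound is tested on wt1 yeast and the loss of growth versus vehicle gives the inhibition value.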

[14] = NCI Yeast Anticancer Drug Screen. Data for the rad50EPP+ strain (AID 151);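 note: 0% = growth of vehicle-treated control cultures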; conditions: S. cerevisiae rad50 mutant strain, stronger effect = higher value
How it was run: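 Yeast strain carrying rad50 alteration (rad50EPP+) exposed to compounds; growth inhibition measured relative to vehicle-treated controls.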

[15] = NCI Yeast Anticancer Drug Screen. Data for the mgt1 strain (AID 153); conditions: S. cerevisiae mgt1 mutant growth inhibition, stronger effect = higher value
How it was run: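 Yeast mgt1 strain (DNA repair/cell-cycle alteration panel) exposed to compounds; growth inhibition measured relative to vehicle-treated controls.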

[16] = NCI Yeast Anticancer Drug Screen. Data for the rad50 strain (AID 155);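 note: 0% = growth of vehicle-only cultures of the same strain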; conditions: S. cerevisiae rad50 strain growth inhibition, stronger effect = higher value
How it was run: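 Vehicle-treated cultures provide the reference for the growth inhibition reported for compound-exposed, repair-deficient yeast.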

[17] = at 5.0 µM (retest, dose inferred, filed as 0.5)
[18] = at 50.0 µM (retest, dose inferred, filed as 5.0)

Measured: growth inhibition

Cc1cccc(NC(=O)CBr)c1
inactive: [1]; [17] 1% | [2]; at 1.2 µM -27% | [2]; at 3.7 µM 57% | [3]; [17] 49% | [4]; at 1.2 µM 2% | [4]; at 3.7 µM 22% | [5]; [17] 34% | [6]; at 1.2 µM 13% | [6]; at 3.7 µM 58% | [6]; [17] 63% | [7]; at 1.2 µM 1% | [7]; at 3.7 µM 33% | [8]; at 1.2 µM -2% | [8]; at 3.7 µM 46% | [9]; at 1.2 µM 9% | [9]; at 3.7 µM 55% | [10]; [17] 45% | [11]; at 1.2 µM 5% | [11]; at 3.7 µM 39%
active: [1]; at 11.0 µM 98% | [1]; at 33.0 µM 99% | [1]; [18] 99% | [1]; at 50.0 µM 99.7% | [1]; at 100.0 µM 99% | [2]; at 11.0 µM 99% | [2]; at 33.0 µM 99% | [2]; at 100.0 µM 99% | [3]; [18] 99% | [3]; at 50.0 µM 99.2% | [4]; at 11.0 µM 96% | [4]; at 33.0 µM 98% | [4]; at 100.0 µM 98% | [5]; [18] 99% | [5]; at 50.0 µM 99.1% | [6]; at 11.0 µM 97% | [6]; at 33.0 µM 98% | [6]; [18] 98% | [6]; at 50.0 µM 99.6% | [6]; at 100.0 µM 99% | [7]; at 11.0 µM 98% | [7]; at 33.0 µM 99% | [7]; at 100.0 µM 99% | [8]; at 11.0 µM 99% | [8]; at 33.0 µM 99% | [8]; at 100.0 µM 99% | [9]; at 11.0 µM 99% | [9]; at 33.0 µM 99% | [9]; at 100.0 µM 99% | [10]; [18] 99% | [10]; at 50.0 µM 99.3% | [11]; at 11.0 µM 97% | [11]; at 33.0 µM 99% | [11]; at 100.0 µM 99%

O=C1c2ccccc2C(=O)C(Cl)C1Cl (centres undefined)
inactive: [12]; at 1.2 µM 1% | [12]; at 3.7 µM 15% | [13]; at 1.2 µM 7% | [13]; at 3.7 µM 18% | [14]; at 1.2 µM 7% | [14]; at 3.7 µM 36% | [15]; at 1.2 µM 7% | [15]; at 3.7 µM 13% | [16]; at 1.2 µM 5% | [16]; at 3.7 µM 36% | [16]; [17] 29% | [1]; at 1.2 µM 9% | [1]; at 3.7 µM 22% | [1]; [17] 34% | [2]; at 1.2 µM 7% | [2]; at 3.7 µM 18% | [3]; [17] 33% | [4]; at 1.2 µM 4% | [4]; at 3.7 µM 10% | [5]; [17] 10% | [6]; at 1.2 µM 13% | [6]; at 3.7 µM 35% | [7]; at 1.2 µM 9% | [7]; at 3.7 µM 24% | [8]; at 1.2 µM 1% | [8]; at 3.7 µM 4% | [9]; at 1.2 µM 4% | [9]; at 3.7 µM 15% | [10]; [17] 21% | [11]; at 1.2 µM 1% | [11]; at 3.7 µM 10%
active: [12]; at 11.0 µM 88% | [12]; at 33.0 µM 99% | [12]; at 100.0 µM 98% | [13]; at 11.0 µM 72% | [13]; at 33.0 µM 99% | [13]; at 100.0 µM 99% | [14]; at 11.0 µM 98% | [14]; at 33.0 µM 99% | [14]; at 100.0 µM 98% | [15]; at 11.0 µM 99% | [15]; at 33.0 µM 99% | [15]; at 100.0 µM 99% | [16]; at 11.0 µM 98% | [16]; at 33.0 µM 99% | [16]; [18] 99% | [16]; at 50.0 µM 99.2% | [16]; at 100.0 µM 99% | [1]; at 11.0 µM 90% | [1]; at 33.0 µM 99% | [1]; [18] 99% | [1]; at 50.0 µM 99.4% | [1]; at 100.0 µM 99% | [2]; at 11.0 µM 92% | [2]; at 33.0 µM 99% | [2]; at 100.0 µM 99% | [3]; [18] 99% | [3]; at 50.0 µM 99.5% | [4]; at 11.0 µM 71% | [4]; at 33.0 µM 99% | [4]; at 100.0 µM 98% | [5]; [18] 99% | [5]; at 50.0 µM 99.1% | [6]; [17] 88% | [6]; at 11.0 µM 98% | [6]; at 33.0 µM 99% | [6]; [18] 99% | [6]; at 50.0 µM 99.3% | [6]; at 100.0 µM 99% | [7]; at 11.0 µM 82% | [7]; at 33.0 µM 99% | [7]; at 100.0 µM 99% | [8]; at 11.0 µM 93% | [8]; at 33.0 µM 99% | [8]; at 100.0 µM 99% | [9]; at 11.0 µM 89% | [9]; at 33.0 µM 99% | [9]; at 100.0 µM 99% | [10]; [18] 99% | [10]; at 50.0 µM 99.3% | [11]; at 11.0 µM 91% | [11]; at 33.0 µM 99% | [11]; at 100.0 µM 99%

C[N+](C)(C)CC1CCCC(C[N+](C)(C)C)C1=O (centres undefined)
active: [12]; at 100.0 µM 96% | [13]; at 100.0 µM 98% | [14]; at 100.0 µM 99% | [15]; at 100.0 µM 99% | [16]; at 50.0 µM 91.8% | [16]; at 100.0 µM 99% | [1]; at 50.0 µM 99.8% | [1]; at 100.0 µM 98% | [2]; at 100.0 µM 99% | [6]; at 50.0 µM 89.2% | [6]; at 100.0 µM 99% | [7]; at 100.0 µM 94% | [8]; at 100.0 µM 99% | [9]; at 100.0 µM 99% | [10]; at 50.0 µM 97.2% | [11]; at 33.0 µM 93% | [11]; at 100.0 µM 98%
inactive: [12]; at 1.2 µM 0% | [12]; at 3.7 µM 1% | [12]; at 11.0 µM 9% | [12]; at 33.0 µM 34% | [13]; at 1.2 µM -1% | [13]; at 3.7 µM 3% | [13]; at 11.0 µM -1% | [13]; at 33.0 µM 13% | [14]; at 1.2 µM -3% | [14]; at 3.7 µM 3% | [14]; at 11.0 µM 13% | [14]; at 33.0 µM 64% | [15]; at 1.2 µM 0% | [15]; at 3.7 µM 2% | [15]; at 11.0 µM 5% | [15]; at 33.0 µM 27% | [16]; at 1.2 µM 2% | [16]; at 3.7 µM -18% | [16]; [17] 1% | [16]; at 11.0 µM 37% | [16]; at 33.0 µM 63% | [16]; [18] 35% | [1]; at 1.2 µM 1% | [1]; at 3.7 µM 5% | [1]; [17] 6% | [1]; at 11.0 µM 10% | [1]; at 33.0 µM 25% | [1]; [18] -19% | [2]; at 1.2 µM -1% | [2]; at 3.7 µM 0% | [2]; at 11.0 µM 8% | [2]; at 33.0 µM 38% | [3]; [17] 3% | [3]; [18] 50% | [3]; at 50.0 µM 68.3% | [4]; at 1.2 µM 0% | [4]; at 3.7 µM 1% | [4]; at 11.0 µM 6% | [4]; at 33.0 µM 12% | [4]; at 100.0 µM 24% | [5]; [17] 6% | [5]; [18] 21% | [5]; at 50.0 µM 25.5% | [6]; at 1.2 µM -1% | [6]; at 3.7 µM 4% | [6]; [17] -45% | [6]; at 11.0 µM 4% | [6]; at 33.0 µM 44% | [6]; [18] 41% | [7]; at 1.2 µM -3% | [7]; at 3.7 µM 7% | [7]; at 11.0 µM 2% | [7]; at 33.0 µM 5% | [8]; at 1.2 µM 0% | [8]; at 3.7 µM 3% | [8]; at 11.0 µM 7% | [8]; at 33.0 µM 26% | [9]; at 1.2 µM -1% | [9]; at 3.7 µM 3% | [9]; at 11.0 µM 15% | [9]; at 33.0 µM 64% | [10]; [17] 8% | [10]; [18] 62% | [11]; at 1.2 µM 1% | [11]; at 3.7 µM 13% | [11]; at 11.0 µM 44%
